{
  "source": "PubChem BioAssay (NCATS)",
  "key": {"[1]": {"experiment": "qHTS profiling of the MIPE4 collection as inhibitors of Plasmodium falciparum (DD2) proliferation (Rep 2) (AID 743346)", "settings": "P. falciparum Dd2 in erythrocytes, SYBR Green DNA, 72 h", "how_it_was_run": "(§1)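 Parasite DNA was quantified by SYBR Green I fluorescence (ex 485, em 535 nm) after overnight lysis in saponin/Triton buffer at room temperature. Cultures at 0.3% parasitemia and 2.5% hematocrit were first exposed to compound for 72 h at 37 C; signals were normalised to artemisinin (0.29 uM) and vehicle wells.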"}, "[2]": {"experiment": "qHTS profiling of the MIPE4 collection as inhibitors of Plasmodium falciparum (HB3) proliferation (AID 743347)", "settings": "P. falciparum HB3 in erythrocytes, SYBR Green DNA, 72 h", "how_it_was_run": "as §1"}, "[3]": {"experiment": "High-throughput drug toxicity screening in the BPDCN cell line Gen2.2 (AID 1224824)", "settings": "Gen2.2 BPDCN cells; at 45.8 µM (top of the series) unless noted", "how_it_was_run": "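Gen2.2, 500 cells/well, phenol red-free RPMI/10% FBS/Pen-Strep; 48 h cpd, 37 °C/5% CO2; CTG lum, 15 min RT. Norm: DMSO = 100%, bortezomib 9.2 uM final = 0%.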"}, "[4]": {"experiment": "High-throughput drug toxicity screening in the BPDCN cell line Cal-1 (AID 1224825)", "settings": "Cal-1 BPDCN cell viability, qHTS; at 45.8 µM (top of the series) unless noted", "how_it_was_run": "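CellTiter-Glo luminescence after 48 h compound exposure; percent activity scaled with DMSO as 100% and bortezomib (9.2 uM final) as 0%. Cal-1 cells seeded at 500/well in RPMI, 10% FBS, no phenol red.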"}, "[5]": {"experiment": "qHTS assay for measurement of the activity of small molecule inhibitors on Zika virus induced Caspase-3 activity in human iPSC derived neural progenitor cells (hNPCs) (AID 1224857; active means well fitted curve in the direction sought with a large enough effect; an effect the other way counts as inactive or inconclusive)", "how_it_was_run": "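Zika virus (2 FFU/cell) infection of human iPSC-derived NPCs, 6 h, following 1 h compound preincubation. Read-out: Caspase-Glo 3/7 luminescence.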"}, "[6]": {"experiment": "qHTS profiling of the MIPE4 collection as inhibitors of Plasmodium falciparum (3D7) proliferation (AID 743344)", "settings": "P. falciparum 3D7 in erythrocytes, SYBR Green DNA fluorescence, 72 h; at 28.5 µM unless noted", "how_it_was_run": "as §1"}, "[7]": {"experiment": "qHTS profiling of the MIPE4 collection as inhibitors of Plasmodium falciparum (DD2) proliferation (AID 743345)", "settings": "P. falciparum Dd2 in erythrocytes, SYBR Green DNA, 72 h", "how_it_was_run": "as §1"}, "[8]": {"experiment": "qHTS profiling for inhibitors of Plasmodium falciparum (DD2) proliferation (AID 743323)", "settings": "lower = more inhibition; at 28.7 µM (top of the series)", "how_it_was_run": "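P. falciparum Dd2-infected erythrocytes (0.3% parasitemia, 2.5% hematocrit) exposed 72 h at 37 C, 5% CO2. Lysis with SYBR Green, overnight at room temperature, fluorescence 485/535 nm; normalized to 0.29 uM artemisinin and DMSO.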"}, "[9]": {"experiment": "qHTS profiling for inhibitors of Plasmodium falciparum (HB3) proliferation (AID 743324; active means well fitted curve in the direction sought with a large enough effect; an effect the other way counts as inactive or inconclusive)", "settings": "Plasmodium falciparum HB3 blood-stage proliferation; at 28.7 µM (top of the series)", "how_it_was_run": "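SYBR Green fluorescence (485 ex/535 em) of lysed cultures, incubated overnight at room temperature in the dark, quantifies parasite DNA. Infected erythrocytes at 0.3% parasitemia and 2.5% hematocrit were exposed 72 h; values normalized to DMSO and 0.29 uM artemisinin controls.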"}, "[10]": {"settings": "at 28.5 µM unless noted"}},
  "note": "Records with an inconclusive call do not appear. Calls of active or inactive are those of the source. Unless noted, how the calls were made is not given here.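 Wherever cell viability, % of control (lower = more cytotoxic) is given: cells exposed to compounds for 48 h before reading.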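 Wherever growth, % of control is given: plate controls were DMSO vehicle wells for no effect and artemisinin wells for full effect.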",
  "data": [
    {"molecule": "CCNC(=O)Nc1ccc2ncc(Nc3ccc(C)cc3)nc2n1", "values": [
      {"measurement": "parasite growth, % of control (lower = inhibition)", "setting": "[1]; [10]", "value": 33, "unit": "%"},
      {"measurement": "growth, % of control", "setting": "[2]; [10]", "value": 16.3, "unit": "%"},
      {"measurement": "cell viability, % of control (lower = more cytotoxic)", "setting": "[3]", "value": 50.5, "unit": "%"},
      {"measurement": "viability (% of control)", "setting": "[4]", "value": 19.7, "unit": "%"},
      {"measurement": "Potency", "setting": "[5]", "value": "inactive"}
    ]},
    {"molecule": "C[C@@H]1COC(Nc2ccc3ncnc(Nc4ccc(OCc5nccs5)c(Cl)c4)c3c2)=N1", "values": [
      {"measurement": "parasite growth, % of DMSO control", "setting": "[6]", "value": 6, "unit": "%"},
      {"measurement": "parasite growth remaining, % of DMSO control (lower = more inhibition)", "setting": "[7]; [10]", "value": 11.5, "unit": "%"},
      {"measurement": "parasite growth, % of control (lower = inhibition)", "setting": "[1]; [10]", "value": 27.7, "unit": "%"},
      {"measurement": "growth, % of control", "setting": "[2]; [10]", "value": 8.37, "unit": "%"},
      {"measurement": "cell viability, % of control (lower = more cytotoxic)", "setting": "[3]", "value": 127, "unit": "%"},
      {"measurement": "viability (% of control)", "setting": "[4]", "value": 13, "unit": "%"}
    ]},
    {"molecule": "O=C(c1ccc(Nc2nccc(-c3cc4ccccc4s3)n2)cc1)N1CCC(N2CCCC2)CC1", "values": [
      {"measurement": "activity, percent of control", "setting": "[8]", "value": -0.895, "unit": "%"},
      {"measurement": "remaining proliferation (% of control), lower = more inhibition", "setting": "[9]", "value": -1.21, "unit": "%"},
      {"measurement": "parasite growth, % of DMSO control", "setting": "[6]", "value": 4.58, "unit": "%"},
      {"measurement": "parasite growth remaining, % of DMSO control (lower = more inhibition)", "setting": "[7]; [10]", "value": 6.27, "unit": "%"},
      {"measurement": "parasite growth, % of control (lower = inhibition)", "setting": "[1]; [10]", "value": 18.7, "unit": "%"},
      {"measurement": "growth, % of control", "setting": "[2]; [10]", "value": 4.99, "unit": "%"},
      {"measurement": "cell viability, % of control (lower = more cytotoxic)", "setting": "[3]", "value": 11.5, "unit": "%"},
      {"measurement": "viability (% of control)", "setting": "[4]", "value": 3.16, "unit": "%"}
    ]},
    {"molecule": "Cc1c(Cn2c(C)nc3c(C(=O)O)cc(N4CCOCC4)cc32)cccc1C(F)(F)F", "values": [
      {"measurement": "parasite growth remaining, % of DMSO control (lower = more inhibition)", "setting": "[7]; [10]", "value": 93.9, "unit": "%"},
      {"measurement": "parasite growth, % of control (lower = inhibition)", "setting": "[1]; [10]", "value": 104, "unit": "%"},
      {"measurement": "growth, % of control", "setting": "[2]; [10]", "value": 124, "unit": "%"},
      {"measurement": "cell viability, % of control (lower = more cytotoxic)", "setting": "[3]", "value": 52.8, "unit": "%"},
      {"measurement": "viability (% of control)", "setting": "[4]", "value": 70.7, "unit": "%"},
      {"measurement": "Potency", "setting": "[5]", "value": "inactive"}
    ]},
    {"molecule": "O=C(O)Cn1nnc(-c2cc(N3CCC(Oc4cc(F)ccc4Br)CC3)no2)n1", "values": [
      {"measurement": "parasite growth, % of DMSO control", "setting": "[6]", "value": 86, "unit": "%"},
      {"measurement": "parasite growth remaining, % of DMSO control (lower = more inhibition)", "setting": "[7]; [10]", "value": 127, "unit": "%"},
      {"measurement": "parasite growth, % of control (lower = inhibition)", "setting": "[1]; [10]", "value": 83.7, "unit": "%"},
      {"measurement": "growth, % of control", "setting": "[2]; [10]", "value": 95.6, "unit": "%"},
      {"measurement": "cell viability, % of control (lower = more cytotoxic)", "setting": "[3]", "value": 231, "unit": "%"},
      {"measurement": "viability (% of control)", "setting": "[4]", "value": 114, "unit": "%"}
    ]},
    {"molecule": "C[C@H]1C[C@@H]2[C@@H]([C@@H](O)C[C@@]3(C)[C@H]2CC[C@]3(O)C(=O)CO)[C@@]2(C)C=CC(=O)C=C12", "values": [
      {"measurement": "parasite growth remaining, % of DMSO control (lower = more inhibition)", "setting": "[7]; at 9.64 µM (top of the series)", "value": 93.1, "unit": "%"},
      {"measurement": "parasite growth remaining, % of DMSO control (lower = more inhibition)", "setting": "[7]; at 28.5 µM", "value": 84.7, "unit": "%"},
      {"measurement": "parasite growth, % of control (lower = inhibition)", "setting": "[1]; at 9.64 µM (top of the series)", "value": 62.6, "unit": "%"},
      {"measurement": "parasite growth, % of control (lower = inhibition)", "setting": "[1]; at 28.5 µM", "value": 62.7, "unit": "%"},
      {"measurement": "growth, % of control", "setting": "[2]; at 9.64 µM (top of the series)", "value": 93.3, "unit": "%"},
      {"measurement": "growth, % of control", "setting": "[2]; at 28.5 µM", "value": 57.2, "unit": "%"},
      {"measurement": "cell viability, % of control (lower = more cytotoxic)", "setting": "[3]", "value": 111, "unit": "%"},
      {"measurement": "viability (% of control)", "setting": "[4]", "value": 53.2, "unit": "%"}
    ]}
  ]
}
